Data as given in PubChem BioAssay (NCATS).
Results filed as inconclusive are left out. Active and inactive are the calls of the source. Calls follow the shape of the dose curve; as a rule, active = well fitted curve in the direction sought with a large enough effect; inconclusive = small, poorly fitted or top-dose-only effect, or another doubt; inactive = no such curve, though single readings can be large; an effect the other way counts as inactive or inconclusive.

What was measured:
[1] = Cellular Toxicity (caspase-3) Hek293 (AID 664);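 also: cells exposed to compound for 16 h at 37 °C before readout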
Procedure, shortened: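 HEK293 cells in complete medium treated 16 h at 37 °C, then Caspase-Glo 3/7 luminescence read after 20 min at room temperature. Normalized to DMSO and 100 uM tamoxifen; AC50 from Hill fit of concentration-response.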

[2] = Cellular Toxicity (caspase-3) N2a (AID 665); conditions: N2a cells, luminescence, normalized: DMSO 0%, 10 µM staurosporine 100%; at 92.2 µM (top of the series);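 also: compound exposure lasted 16 h at 37 °C before readout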
Procedure, shortened: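 Mouse N2a neuroblastoma cells, 1500 per well, treated 16 h at 37 °C in complete medium; caspase-3/7 activity by Caspase-Glo luminescence after 1 h. Normalized to DMSO and 10 uM staurosporine; AC50 from Hill fits.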

[3] = Cellular Toxicity (caspase-3) NIH 3T3 (AID 666);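 also: caspase signal read after 16 h compound exposure; 0% = DMSO basal and 100% = 100 µM tamoxifen stimulation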
Procedure, shortened: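 Mouse NIH 3T3 fibroblasts (1000/well) treated 16 h at 37 C; caspase-3/7 activity measured by Caspase-Glo 3/7 luminescence after 20 min. Normalized to DMSO and 100 uM tamoxifen; AC50 from Hill fits.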

[4] = Cellular Toxicity (caspase-3) Renal Proximal Tubule (AID 667); conditions: renal proximal tubule cells; at 91.7 µM (top of the series), primary cells freshly taken from rat, solvent-only wells 0%, staurosporine 100% unless noted;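 also: cells exposed to compound for 16 hours at 37 °C before detection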
Procedure, shortened: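 In qHTS format, rat primary proximal tubule cells seeded at 1000 per well are exposed to compounds for 16 hours at 37 °C. An increase in Caspase-Glo 3/7 luminescence indicates caspase activation.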

[5] = target: Cytochrome P450 3A4 (Homo sapiens) (UniProt P08684); assay: qHTS Assay for Activators of Cytochrome P450 3A4 (AID 885); also: nearly all actives have a fitted effect of over 65% in size
Procedure, shortened: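 Signal was normalized against complete inhibition by 57 uM ketoconazole. The reaction used 20nM CYP3A4 with 25uM Luciferin-PPXE, 10-min compound preincubation and a 60-min NADPH-supported step at RT.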

[6] = Cell Viability - LYMP2-001 (AID 921);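 also: 0% = DMSO only and full inhibition = tetraoctylammonium bromide control wells; nearly all actives have a fitted effect of over 70% in size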
Procedure, shortened: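 qHTS, 1536-well; lymphoblastoid cells, 24 hr compound, 37 C; ATP by CellTiter-Glo, 30 min RT; luminescence; Hill-fit AC50.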

[7] = MultiTox-Fluor Cytotoxicity Assay - LYMP1-001 - Dead Cells (AID 946)
Procedure, shortened: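 Cytotoxicity as increased dead-cell protease fluorescence (bis-AAF-R110, 485/520 nm), read 60 min after MultiTox-Fluor reagent. Human lymphoblastoid line exposed 16 h; Hill-fitted AC50, with DMSO as 0% and 15 uM tetraoctylammonium bromide as 100%.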

[8] = MultiTox-Fluor Cytotoxicity Assay - LYMP1-001 - Live Cells (AID 947);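 also: 0% = DMSO only and full inhibition = tetraoctylammonium bromide control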
[9] = Cell Viability - LYMP1-002 - Assay at 16 hr (AID 948);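 also: 0% = DMSO alone and full effect = 92 µM tetraoctylammonium bromide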
Procedure, shortened: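 Acute cytotoxicity is scored as a concentration-dependent fall in intracellular ATP in a human lymphoblastoid line (LYMP1-002) after 16 hr compound exposure at 37 C, measured by luciferase luminescence.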

[10] = MultiTox-Fluor Cytotoxicity Assay - LYMP1-002 - Live Cells (AID 955); also: % is scaled to controls: 0 for no effect and ±100 for the full control effect
Procedure, shortened: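 Human lymphoblastoid LYMP1-002 cells, 2500/well, treated 16 h at 37 C in complete medium. Live-cell protease activity via GF-AFC fluorescence (Ex/Em 405/510) after 60 min reagent incubation; AC50 from Hill fits.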

[11] = MultiTox-Fluor Cytotoxicity Assay - LYMP1-003 - Dead Cells (AID 961); also: nearly all actives have a fitted effect of over 70% in size
Procedure, shortened: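 Dead-cell protease release, detected as bis-AAF-R110 fluorescence at 485/520 nm, was measured in LYMP1-003 cells after 16 h compound treatment at 37 C. AC50 values came from Hill-modeled qHTS curves normalized to DMSO (0%) and 15 uM tetraoctylammonium bromide (100%).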

[12] = MultiTox-Fluor Cytotoxicity Assay - LYMP1-003 - Live Cells (AID 962);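 also: 0% = DMSO only and full loss = 92 µM tetraoctylammonium bromide; cytotoxic hits lower the live-cell protease signal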
Procedure, shortened: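 LYMP1-003 lymphoblastoid cells, 2500/well in complete medium, treated 16 h at 37 C; live-cell protease cleavage of GF-AFC read by fluorescence (Ex/Em 405/510) after 60 min reagent; AC50 from Hill fits of concentration-response.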

[13] = Cell Viability - LYMP1-003 - Assay at 24 hr (AID 963);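 also: plate controls were DMSO only for no effect and tetraoctylammonium bromide positive control for full effect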
Procedure, shortened: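 Human lymphoblastoid LYMP1-003 cells, 2500/well, treated 24 h at 37 C in complete medium. Viability read as intracellular ATP by CellTiter-Glo luminescence after 30 min at room temperature; AC50 from Hill-equation fits of qHTS concentration-response.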

[14] = Cell Viability - LYMP2-003 (AID 965);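 also: cells exposed to compounds for 24 h before reading; 0% = DMSO only and full effect = 92 µM tetraoctylammonium bromide; nearly all actives have a fitted effect of over 50% in size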
Procedure, shortened: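 Acute cytotoxicity is scored as a concentration-dependent drop in intracellular ATP, measured by luciferase luminescence in human lymphoblastoid cells treated for 24 hours at 37 C. AC50 values derive from Hill-equation modelling.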

[15] = Cell Viability - LYMP2-004 (AID 966);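 also: plate controls were DMSO only for no effect and tetraoctylammonium bromide control for full effect; nearly all actives have a fitted effect of over 65% in size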
Procedure, shortened: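 Lymphoblastoid LYMP2-004 cells, 2500 per well, were preincubated for 5 hr and then treated with compound for 24 h at 37 C in complete medium. Viability was read as cellular ATP by CellTiter-Glo luminescence, and AC50 values were taken from Hill fits to concentration-response data.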

[16] = Cell Viability - LYMP2-005 (AID 967);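 also: plate controls were DMSO only for no effect and 92 µM tetraoctylammonium bromide control for full effect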
Procedure, shortened: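 qHTS viability screen in LYMP2-005 cells: 24 h at 37 C with compound, ATP luminescence via CellTiter-Glo, AC50 from Hill curves.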

[17] = Cell Viability - LYMP2-009 (AID 968);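 also: 0% = DMSO alone and the full-kill end = tetraoctylammonium bromide at 92 µM; nearly all actives have a fitted effect of over 55% in size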
[18] = Cell Viability - LYMP2-011 (AID 969);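 also: cells exposed to compound for 24 hours; 0% = DMSO only and full inhibition = 92 µM tetraoctylammonium bromide; nearly all actives have a fitted effect of over 60% in size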
Procedure, shortened: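 2500 cells/well in complete medium, compound-treated 24 h at 37 C. Viability read as intracellular ATP by CellTiter-Glo luminescence after 30 min at room temperature. AC50 from Hill fits of qHTS concentration-response data.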

[19] = Cell Viability - LYMP2-013 (AID 970);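 also: 0% = DMSO only and full inhibition = tetraoctylammonium bromide control; nearly all actives have a fitted effect of over 55% in size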
Procedure, shortened: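 Human lymphoblastoid LYMP2-013 cells, 2500/well, treated 24 h at 37 C in complete medium; viability as intracellular ATP by CellTiter-Glo luminescence after 30 min. AC50 from Hill fits of qHTS concentration-response.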

[20] = Cell Viability - LYMP2-015 (AID 971);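 also: 0% = DMSO only and full effect = 92 µM tetraoctylammonium bromide; nearly all actives have a fitted effect of over 55% in size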
Procedure, shortened: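 LYMP2-015 human lymphoblastoid cells (2500/well) in complete medium, compound-treated 24 h at 37 C; viability read as cellular ATP by CellTiter-Glo luminescence after 30 min at room temperature. AC50 from Hill-equation fits of qHTS concentration-response data.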

[21] = Cell Viability - LYMP2-019 (AID 973);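 also: 0% = DMSO alone and full effect = 92 µM tetraoctylammonium bromide; nearly all actives have a fitted effect of over 55% in size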
Procedure, shortened: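 Human lymphoblastoid LYMP2-019 cells (2500/well) preincubated 5 h at 37 C, then treated 24 h at 37 C in complete medium. Viability by CellTiter-Glo ATP luminescence after 30 min at room temperature; AC50 from Hill fits.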

Chain of Cytochrome P450 3A4 (Homo sapiens) (P08684 whole entry, looked up): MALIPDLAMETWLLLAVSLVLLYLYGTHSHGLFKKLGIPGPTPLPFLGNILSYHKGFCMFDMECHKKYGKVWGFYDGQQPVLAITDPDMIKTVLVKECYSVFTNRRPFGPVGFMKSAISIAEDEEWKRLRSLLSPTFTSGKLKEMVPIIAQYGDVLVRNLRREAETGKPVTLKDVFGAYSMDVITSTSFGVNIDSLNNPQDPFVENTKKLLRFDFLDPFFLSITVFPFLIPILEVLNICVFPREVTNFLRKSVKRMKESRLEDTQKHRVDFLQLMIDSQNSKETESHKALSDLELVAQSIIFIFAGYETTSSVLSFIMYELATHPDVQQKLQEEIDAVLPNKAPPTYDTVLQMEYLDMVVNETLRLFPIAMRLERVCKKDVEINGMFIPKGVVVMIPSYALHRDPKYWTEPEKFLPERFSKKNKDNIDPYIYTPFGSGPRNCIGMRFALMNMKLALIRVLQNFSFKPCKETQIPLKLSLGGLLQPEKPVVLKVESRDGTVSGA

Clc1cccc(C(Cl)(Cl)Cl)n1
inactive: outcome [1] | caspase-3 activation [2] -0.536% | outcome [3] | caspase-3 activation [4] 4.49% | Potency [5] | Potency [6] | Potency [7] | Potency [8] | Potency [9] | outcome [10] | Potency [11] | Potency [12] | Potency [13] | Potency [14] | Potency [15] | Potency [16] | Potency [17] | Potency [18] | Potency [19] | Potency [20] | Potency [21]
